Bioassay records as filed in PubChem.
HT1080 IDH1KD tx = HT-1080 IDH1 knockdown cell toxicity (counter line) | 2% of 360,000 active | Potency, µM (titrated, usually from 46.1 µM), usual class: cytotoxic | AID 686971 | HT-1080 IDH1 knockdown viability, ATP luminescence, 48 h
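% activity derives from luminescence (CellTiter-Glo), normalised to DMSO and no-cell wells. HT-1080-IDH1KD cells, 750/well, had 48 h compound exposure at 37 °C.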
HT1080-NT tox = kills 2HG-producing HT-1080-NT fibrosarcoma cells; 1.6% of 360,000 active; AID 686970; Potency, µM (doses to about 46.1 µM), actives largely listed as cytotoxic; HT-1080-NT fibrosarcoma viability, CellTiter-Glo ATP luminescence, 48 h;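 note: NT is the 2HG producing partner of a matched IDH1 knockdown line; nearly all actives have a fitted effect of over 55% in size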
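Viability of the 2HG-overproducing fibrosarcoma line after 48 hours of compound exposure at 37 degrees C was determined by luminescence with CellTiter-Glo, and concentration-effect curves were then fitted and categorized.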
SW480 rerep = induces DNA re-replication in SW480 colon adenocarcinoma cells | SW480 DNA re-replication, Hoechst DNA content imaging, 48 h | Potency, µM (doses to about 46.1 µM), hits mostly activators | 1.8% of 340,000 active; note: nearly all actives have a fitted effect of over 55% in size
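Image-based DNA-content assay: after two days of treatment, nuclei were labelled with the DNA dye Hoechst and imaged, and hits were compounds raising the count of nuclei showing high fluorescence intensity.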
MCF10A rereplic = induces DNA re-replication in MCF 10a normal breast cells; MCF 10A DNA re-replication, Hoechst nuclear intensity, 48 h; Potency, µM (doses to about 46.1 µM), most hits filed as activators; 2.9% of 350,000 active; AID 624296; note: nearly all actives have a fitted effect of over 50% in size
KB-3-1 cytotox = kills parental KB-3-1 adenocarcinoma cells | AID 1347075 | 1.4% of 400,000 active | Potency, µM (titrated, usually from 46.1 µM), most hits filed as cytotoxic | KB-3-1 viability, CellTiter-Glo ATP luminescence, 72 h; note: nearly all actives have a fitted effect of over 60% in size
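Here the drug-naive KB-3-1 line serves as comparator for MDR sub-line selectivity; cells received compound titrations, 72 h at 37 °C, then CellTiter-Glo readout.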
KB-V1 cytotox = KB-V1 MDR subline cytotoxicity. KB-V1 MDR cells viability, CellTiter-Glo, 72 h. Potency, µM (top dose mostly 46.1 µM), usual class: cytotoxic. 3.4% of 400,000 active. AID 1347076; note: nearly all actives have a fitted effect of over 60% in size
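Readout: CellTiter-Glo luminescence, 10 min after addition. Cells: KB-V1 MDR subline, 72 h at 37 degrees C with compound. Analysis: corrected, normalized data fitted to concentration-effect curves.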
Hits are given with their value; i = inactive; ? = inconclusive; nt = no result shown; [ ] = remark or other dose. Shown are actives, neighbours in structure and some others; about 7.9% of the full set was active somewhere. Calls come from the whole dose curve; as a rule, active = well fitted curve in the direction sought with a large enough effect; inconclusive = small, poorly fitted or top-dose-only effect, or another doubt; inactive = no such curve, though single readings can be large; an effect the other way counts as inactive or inconclusive.

SMILES	HT1080 IDH1KD tx	HT1080-NT tox	SW480 rerep	MCF10A rereplic	KB-3-1 cytotox	KB-V1 cytotox
CCOC(=O)c1c(C)c(C(=O)N(C)C2CCCCC2)c(C)n1C	i	i	i	i	i	14.6µM
Cc1ccc(-c2cc(C(F)(F)F)n3nc(C(=O)N4CCN5CCCC5C4)cc3n2)cc1 (stereo not given)	?	?	?	?	i	i
COc1ccc(-c2ccc(CCC(=O)O)n2-c2ccccc2OC)cc1	16µM	18µM	18µM	15µM	?	?
CCOC(=O)c1c(C)c(C(=O)NC2CCCCCC2)c(C)n1C	i	i	i	i	i	8.2µM
CC(C)(C)C(=O)Cn1c(=N)n(Cc2ccccc2)c2ccccc21	?	?	?	17.8µM	?	?
COc1ccc(NC(=O)c2cccc(OC(F)F)c2)cc1Cl	i	i	i	i	i	14.6µM
CCc1ccc(OCc2cc(=O)n3cc(C)sc3n2)cc1	nt	nt	nt	nt	i	i
CCOC(=O)c1ccc(N2C(=O)c3[nH]nc(-c4ccc(C)cc4)c3C2c2ccc(O)cc2)cc1 (stereo not given)	nt	nt	nt	nt	?	i
Cc1cc(SCC(=O)N/N=C/c2ccccc2C(=O)O)c(C)cc1Br	i	i	i	i	i	?
COc1ccc(-c2cc(C(=O)Nc3ccc(C(N)=O)cc3)c3ccccc3n2)cc1OC	?	?	18µM	?	?	i
CCOc1ccccc1CNC(=O)c1cccn1-c1nnc(N2CCCC2)s1	nt	nt	nt	nt	i	i
COc1ccc(CNC(=O)C2CC(c3cc(C(F)(F)F)cc(C(F)(F)F)c3)=NO2)cc1 (stereo not given)	i	i	i	6.5µM	?	?
O=C(Nc1cc(Cl)cc(Cl)c1)N[C@@H]1CC[C@@H](CCNS(=O)(=O)c2cccc(F)c2)O[C@@H]1CO	?	18.4µM	nt	nt	?	i
O=C(COC(=O)c1cc([N+](=O)[O-])ccc1N1CCOCC1)Nc1ccc(Cl)cn1	i	i	?	?	?	13µM
COc1ccc(C#Cc2c[nH]c(=O)c3cncnc23)cc1OC	i	i	nt	nt	nt	nt
O=C(CSc1nnc(-c2ccccc2)n1Cc1ccccc1)NNC(=O)c1ccccc1O	i	i	5.2µM	i	?	i
CCc1nnc(NC(=O)CSc2nnc(COc3ccccc3)n2-c2ccc(C)cc2)s1	i	i	i	i	i	i
O=C(Nc1ccc2ccccc2c1)c1ccc2[nH]c(=O)c(=O)[nH]c2c1	i	i	i	i	i	i
CC(C)Cc1nc(Nc2ccccc2C#N)c2nnn(Cc3ccccc3)c2n1	18µM	?	?	i	i	?
Cc1cc(C)cc(NC(=O)C2CCN(c3cc(C)nc4c(-c5ccc(Cl)cc5)c(C)nn34)CC2)c1	nt	nt	nt	nt	i	?
O=c1oc2ccccc2cc1-c1nc2ccccc2o1	i	i	i	i	i	i
O=C(NN=Cc1ccccc1)NN=Cc1ccccc1	i	i	i	i	i	i
CCCn1c(SCC(=O)N2c3ccccc3CCc3ccccc32)nc2c1c(=O)n(C)c(=O)n2C	i	i	i	i	i	4.11µM
COc1ccc(-c2cc(C(F)(F)F)nc(-n3ccnc3C)n2)cc1	i	i	i	i	?	21µM
Cc1ccc2c(c1)S/C(=C\c1cccc[n+]1C)N2CCO	16µM	i	i	i	?	?
SMILES	HT1080 IDH1KD tx	HT1080-NT tox	SW480 rerep	MCF10A rereplic	KB-3-1 cytotox	KB-V1 cytotox
CCOC(=O)C1=C(c2ccccc2)NC(=O)NC1c1ccc(O)c(Cl)c1 (stereo not given)	13µM	12µM	i	i	i	i
O=C(/C=C/c1cccnc1)c1cc(F)ccc1O	i	i	i	i	i	i
COc1ccc(CCNC(=O)CS(=O)Cc2nc(-c3ccc(C)cc3)oc2C)c(OC)c1 (stereo not given)	nt	nt	nt	nt	i	i
COc1ccc(/C=C/C(=O)Nc2ccccc2C(=O)NCC(c2ccc(OC)cc2)N(C)C)cc1 (stereo not given)	?	?	i	?	i	i
CC(=O)Oc1ccc(N2C(=O)C3C4C=CC(CO)(O4)C3C2=O)cc1 (stereo not given)	i[9.24 µM]	i	?	?	i	i
CCN(CC)S(=O)(=O)c1ccc2oc(C(=O)N3CCc4ccccc4C3)c(C)c2c1	i	i	i	i	?	9.2µM
CCc1nnc(NC(=O)CSc2ccc(-c3nc4ccccc4[nH]3)cn2)s1	i	?	i	i	i	i
CCOc1ccc(/C(O)=C2/C(=O)C(=O)N(CCCN3CCOCC3)C2c2ccc(C)cc2)cc1C (stereo not given)	i	i	?	i	i	i
Cc1nnc(Sc2nc3ccccc3o2)c2ccccc12	21µM	?	?	13µM	?	i
COCCN1C(=O)COc2ccccc2C1C(=O)NCc1ccccc1 (stereo not given)	i	i	nt	nt	i	i
C#Cc1cccc(Nc2nc(NCc3ccccc3OC)nc3ccsc23)c1	?	21µM	nt	nt	?	?
CCSc1ccccc1C(=O)N1CCN(Cc2ccc3c(c2)OCO3)CC1	i	i	i	i	i	18µM
CC1CCCCN1c1nc(-c2ccncc2)nc2ccccc12 (stereo not given)	29µM	?	?	?	i	?
Cn1cnnc1SCC(=O)NNC(=O)COc1ccc(Cl)cc1	i	i	i	0.58µM	i	?
CCN(CC(=O)Nc1ccc2c(c1)OCCO2)C(=O)c1ccc(Cl)cc1Cl	i	i	i	i	i	?
Cc1ccc(-c2cc(-c3ccc(F)cc3)c(C#N)c(N)n2)o1	?	i	21µM	4.1µM	i	i
COc1cccc(C(NC(C)=O)c2ccc3cccnc3c2O)c1 (stereo not given)	?	i	0.651µM	?	3.66µM	i
CCN1CCN(C(=O)c2ccc3c(=O)n(CCc4ccccc4)c(=O)[nH]c3c2)CC1	i	i	29.1µM	?	i	i
COc1ccc(-c2cc(-c3cccs3)nc(OC)c2C#N)cc1OC	?	?	?	6.5µM	?	4.6µM
NC(=O)CSc1nnc(-c2ccc3c(c2)OCO3)o1	i	i	i	i	i	i
CN(/C=C/c1c([N+](=O)[O-])c(=O)n(C)c(=O)n1C)c1ccccc1	i	i	i	i	i	i
Cc1nc(NCCN2CCOCC2)c2nnn(Cc3ccccc3Cl)c2n1	i	i	i	i	i	6.5µM
COc1ccc(NC(=O)c2oc3ccccc3c2NC(=O)c2cc(OC)c(OC)c(OC)c2)cc1	nt	nt	nt	nt	i	i
Cn1ncc(Br)c1C(=O)N1CCc2ccccc21	i	i	0.52µM	i	i	?
